Where “and” joins values, the source holds several entries; their conditions need not be identical. Identical values can stand only once. Results filed as inconclusive are left out. Calls of active or inactive are those of the source. Unless noted, calls come from the whole dose curve; as a rule, active = well fitted curve in the direction sought with a large enough effect; inconclusive = small, poorly fitted or top-dose-only effect, or another doubt; inactive = no such curve, though single readings can be large; an effect the other way counts as inactive or inconclusive.
Tests used:
[1] = biological target: Cellular tumor antigen p53 (Homo sapiens) (UniProt P04637); assay: Primary qHTS for small molecule compounds that upregulate eGFP-tagged delta133p53alpha (in N-terminal) cells. (AID 2060322); settings: NCI-H358 eGFP-delta133p53alpha fluorescence, 24 h; activation: stronger effect = higher value;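 note: 0% = DMSO vehicle and 100% = reference activator; nearly all actives have a fitted effect of over 75% in size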
How it was run: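 NCI-H358 cells pre-induced 24 h with 10 ng/ml doxycycline to express N-terminal eGFP-delta133p53alpha, then dosed 24 h at 37C without doxycycline; fixed, Hoechst-stained, GFP intensity by laser scanning cytometry, normalized to DMSO (0%) and 57.5 uM 5-azacytidine (100%).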

[2] = biological target: Cellular tumor antigen p53 (Homo sapiens) (UniProt P04637); assay: Primary qHTS for small molecule compounds that upregulate eGFP-tagged delta133p53alpha (in C-terminal) cells. (AID 2060324); settings: NCI-H358 delta133p53alpha-eGFP (C-terminal tag), GFP fluorescence imaging, 24 h; series mostly up to 57.5 µM;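 note: 0% = DMSO wells and 100% = 57.5 µM 5-azacytidine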
How it was run: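 NCI-H358 cells pre-induced 24 h with 100 ng/ml doxycycline to express delta133p53alpha-eGFP, then dosed in doxycycline-free medium for 24 h at 37C. Fixed, Hoechst-stained; GFP intensity by laser scanning cytometry, normalized to DMSO wells.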

[3] = biological target: Aldehyde dehydrogenase, mitochondrial (Homo sapiens) (UniProt P05091); assay: qHTS for Inhibitors of the Aldehyde Dehydrogenase Family (ALDH2) Validation screens (AID 2061302; active = well fitted inhibition curve with a large enough effect; title and protocol of this record describe different tests;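 note: plate controls were DMSO vehicle for no effect and maximal DPI positive control response for full effect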); settings: ALDH inhibition qHTS; series mostly up to 42.6 µM
[4] = biological target: Retinaldehyde dehydrogenase 3 (Homo sapiens) (UniProt P47895); assay: qHTS for Inhibitors of the Aldehyde Dehydrogenase Family (ALDH1A3) Validation screen (AID 2061312); settings: ALDH1A3 enzyme inhibition qHTS validation, fluorescence; series mostly up to 84.7 µM; note: % is set by controls: 0 for no effect and ±100 for the full control effect; nearly all actives have a fitted effect of over 45% in size

Sequence of Cellular tumor antigen p53 (Homo sapiens) (P04637 whole entry, looked up): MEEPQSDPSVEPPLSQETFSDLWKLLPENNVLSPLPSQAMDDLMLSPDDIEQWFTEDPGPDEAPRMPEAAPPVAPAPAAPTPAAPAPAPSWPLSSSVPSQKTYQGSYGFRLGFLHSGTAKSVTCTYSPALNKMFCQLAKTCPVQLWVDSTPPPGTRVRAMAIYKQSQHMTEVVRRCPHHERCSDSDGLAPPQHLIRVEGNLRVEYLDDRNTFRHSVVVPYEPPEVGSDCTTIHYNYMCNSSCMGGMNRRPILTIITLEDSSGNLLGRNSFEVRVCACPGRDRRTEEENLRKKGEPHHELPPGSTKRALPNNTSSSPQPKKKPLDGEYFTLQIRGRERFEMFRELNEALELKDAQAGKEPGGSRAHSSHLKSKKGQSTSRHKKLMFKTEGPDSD

O=C(Nc1ccccc1)c1cc([N+](=O)[O-])ccc1Cl
inactive: activation [1] 24.9% | Potency [2] | Potency [3] | Potency [4]

CCC1C(=O)OCC1Cc1cncn1C (configuration not stated)
inactive: activation [1] -0.565% and -54.1% and -41.4% | Potency [2] | Potency [3] | Potency [4]

c1ccc(-c2ccccn2)nc1
inactive: activation [1] -21.2% | Potency [2] | Potency [3] | Potency [4]
